Only some compounds are listed: those with a hit (about 7.6% of all), similar ones and a draw of the others.
KCNH2 3.1 block: inhibitors of human KCNH2 3.1 potassium channel isoform; U2OS KCNH2 3.1, thallium flux FluxOr; stronger effect = lower value; activity change, % (tested at about 1.8 µM); hit rate 0.95% among 340,000;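 active = maximum activity change below -70%; inconclusive = maximum activity change from -70% to -50%; inactive = maximum activity change above -50%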;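 also: thallium influx rate constant from kinetic fluorescence after stimulation buffer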
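U2OS cells transduced with KCNH2 3.1 mutant virus (1.77 x 10^8 /mL, 4 h), plated overnight at 37 C, loaded 45 min with FluxOr dye plus Red40 quencher. Thallium flux rate constant from kinetic reads after stimulation buffer, normalised to controls.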
KB-3-1 cytotox: kills parental KB-3-1 adenocarcinoma cells; KB-3-1 viability, CellTiter-Glo ATP luminescence, 72 h; Potency, µM (highest dose often 46.1 µM), most hits filed as cytotoxic; hit rate 1.4% among 400,000; also: nearly all actives have a fitted effect of over 60% in size
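KB-3-1 parental drug-naive adenocarcinoma cells in DMEM/10% FBS, incubated 72 h at 37 C with pin-transferred compounds across a concentration series. Viability by CellTiter-Glo luminescence; concentration-response curves fitted after normalization.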
KB-V1 MDR tox: KB-V1 MDR subline cytotoxicity. KB-V1 MDR cells viability, CellTiter-Glo, 72 h. Potency, µM (highest dose often 46.1 µM), hits mostly cytotoxic. hit rate 3.4% among 400,000; also: nearly all actives have a fitted effect of over 60% in size
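Cytotoxicity toward P-gp-expressing KB-V1 cells was determined as loss of CellTiter-Glo luminescence after 72 h at 37 degrees C. Compounds were tested in quantitative HTS format across a concentration range, with curves fitted to normalized data.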
SW480 rerep: DNA re-replication induction in SW480 cells. SW480 DNA re-replication, Hoechst DNA content imaging, 48 h. AID 624297. hit rate 1.8% among 340,000. Potency, µM (series often up to 46.1 µM), most hits filed as activators; also: nearly all actives have a fitted effect of over 55% in size
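250 cells/well; 23 nL cpd via pin tool; 48 hr, 37 C, 5% CO2; Hoechst 40 min; imager read of total nuclear intensity, ex 405/em 500-530 nm.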
KCNH2 WT inh: inhibitors of human wildtype KCNH2 potassium channel; U2OS, BacMam KCNH2, thallium flux FluxOr; stronger effect = lower value; activity change, % at 1.84 µM; hit rate 0.37% among 340,000; AID 720551;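 active = maximum activity change below -70%; inconclusive = maximum activity change between -70% and -50%; inactive = maximum activity change above -50%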
Target sequence (Q12809 whole entry, looked up): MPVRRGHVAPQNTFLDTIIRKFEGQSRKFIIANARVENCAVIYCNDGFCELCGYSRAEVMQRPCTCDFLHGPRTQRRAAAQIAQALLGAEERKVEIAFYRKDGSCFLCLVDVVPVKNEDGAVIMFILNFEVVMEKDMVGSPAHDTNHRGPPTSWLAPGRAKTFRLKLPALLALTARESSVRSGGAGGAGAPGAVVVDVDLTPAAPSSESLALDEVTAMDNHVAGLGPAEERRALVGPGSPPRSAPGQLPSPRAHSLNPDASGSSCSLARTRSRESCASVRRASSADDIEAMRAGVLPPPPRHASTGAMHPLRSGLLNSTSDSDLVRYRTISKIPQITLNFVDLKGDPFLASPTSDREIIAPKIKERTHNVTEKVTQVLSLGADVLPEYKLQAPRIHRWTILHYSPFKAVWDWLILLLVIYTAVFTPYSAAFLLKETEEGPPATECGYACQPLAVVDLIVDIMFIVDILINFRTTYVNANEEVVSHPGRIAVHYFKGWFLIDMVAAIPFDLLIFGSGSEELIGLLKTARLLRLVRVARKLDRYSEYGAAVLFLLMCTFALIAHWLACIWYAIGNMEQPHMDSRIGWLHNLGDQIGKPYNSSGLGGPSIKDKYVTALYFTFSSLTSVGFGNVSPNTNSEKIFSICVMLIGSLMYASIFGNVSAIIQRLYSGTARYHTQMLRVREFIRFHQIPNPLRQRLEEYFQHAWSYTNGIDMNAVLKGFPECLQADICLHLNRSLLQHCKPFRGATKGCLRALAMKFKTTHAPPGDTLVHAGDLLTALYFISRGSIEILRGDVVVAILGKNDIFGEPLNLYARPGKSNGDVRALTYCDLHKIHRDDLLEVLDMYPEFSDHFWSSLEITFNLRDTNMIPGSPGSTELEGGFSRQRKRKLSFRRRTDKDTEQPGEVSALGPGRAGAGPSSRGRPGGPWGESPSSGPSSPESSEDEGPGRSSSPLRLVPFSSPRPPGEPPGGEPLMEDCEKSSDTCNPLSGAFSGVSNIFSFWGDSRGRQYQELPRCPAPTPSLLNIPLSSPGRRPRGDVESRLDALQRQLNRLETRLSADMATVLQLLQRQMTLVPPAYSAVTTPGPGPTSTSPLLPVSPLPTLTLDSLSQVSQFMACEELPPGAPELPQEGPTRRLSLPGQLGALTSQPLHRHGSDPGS
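U2OS cells were transduced with wild-type KCNH2 virus (2.03 x 10^8 / mL) for 4 h at room temperature, then cultured overnight at 37 C. Thallium flux was read with FluxOr dye. Rate constants were normalized to DMSO controls.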
MCF10A rereplic: DNA re-replication induction in MCF 10a cells. MCF 10A DNA re-replication, Hoechst nuclear intensity, 48 h. Potency, µM (series often up to 46.1 µM), actives largely listed as activators. hit rate 2.9% among 350,000. AID 624296; also: nearly all actives have a fitted effect of over 50% in size
Large screens that a line does not name were inactive. Unless noted, calls follow the shape of the dose curve; as a rule, active = well fitted curve in the direction sought with a large enough effect; inconclusive = small, poorly fitted or top-dose-only effect, or another doubt; inactive = no such curve, though single readings can be large; an effect the other way counts as inactive or inconclusive.

COc1ccccc1OCC(=O)OCC(=O)NC1CCCCC1	none
Cc1ccc(OCC(=O)N(Cc2ccccc2)C(C)(C)C)c([N+](=O)[O-])n1	KB-V1 MDR tox 23µM
Cc1ccc(N/C(=N/S(=O)(=O)c2cccs2)c2ccccc2)c(C)c1	KB-3-1 cytotox inconclusive, KB-V1 MDR tox 9.2µM, SW480 rerep inconclusive, MCF10A rereplic inconclusive (no result: KCNH2 3.1 block)
Cc1ccc(OCc2cc(C(=O)N(C)CCc3ccccn3)no2)cc1C	SW480 rerep inconclusive, MCF10A rereplic inconclusive
CC1(C)CCCN(C(=O)N2c3ccccc3Sc3ccccc32)C1	MCF10A rereplic 13µM
O=[N+]([O-])c1ccc(NN=Cc2cccc3ccccc23)nc1	KB-3-1 cytotox inconclusive, SW480 rerep 3.3µM, MCF10A rereplic inconclusive
CC1Cc2ccccc2N1C(=O)CSc1nnc(Cn2nnc3ccccc32)n1C (stereo not given)	KB-V1 MDR tox 18.4µM
COc1ccc(NC(=O)C(=O)NCC(c2cccnc2)N2CCc3ccccc3C2)cc1 (stereo not given)	none (no result: KCNH2 3.1 block, SW480 rerep, KCNH2 WT inh, MCF10A rereplic)
O=C(NC(=S)Nc1cccc(Cl)c1N1CCCCC1)c1cccs1	KB-3-1 cytotox inconclusive, KB-V1 MDR tox inconclusive, SW480 rerep inconclusive, MCF10A rereplic 3.26µM
Cc1c2ccccc2cc(Cc2ccccc2)[n+]1C	KB-3-1 cytotox 15µM
CCC(C)NC(=O)C1CCN(S(=O)(=O)c2cc([N+](=O)[O-])ccc2Cl)CC1 (stereo not given)	none
COc1ccc(NC(=O)C[C@H]2C(=O)N(c3ccccc3)C[C@@H]2Cc2ccccc2)cc1	KB-V1 MDR tox 15µM (no result: SW480 rerep, MCF10A rereplic)
O=S(=O)(c1ccc2ccccc2c1)N1CCN(C2CCN(Cc3ccccc3)CC2)CC1	KB-V1 MDR tox 7.3µM
CN(C1CCCCC1)S(=O)(=O)c1ccc(=S)[nH]c1	KB-V1 MDR tox 15µM
Cc1cc(C(C)(C)C)cc(C)c1S(=O)(=O)N1CC(=O)Nc2ccccc21	SW480 rerep inconclusive, MCF10A rereplic 18µM
Cc1ccnc(NC(=O)c2ccc3c(c2)NC(=O)C(C)S3)c1 (stereo not given)	KB-3-1 cytotox 18.4µM
N=c1c(S(=O)(=O)c2ccc(Br)cc2)cc2c(=O)n3ccccc3nc2n1CCN1CCOCC1	SW480 rerep inconclusive, MCF10A rereplic 16µM
CCC(C)(C)C(=O)Nc1ncc(S(=O)(=O)c2ccc([N+](=O)[O-])cc2)s1	SW480 rerep inconclusive, MCF10A rereplic inconclusive
Cc1nn(Cc2ccccc2)c(C)c1NC(=O)Cn1nc([N+](=O)[O-])c(Cl)c1C	none
O=C(Cc1cccs1)N1CCN(c2nc(-c3ccc(Cl)cc3)cs2)CC1	KB-V1 MDR tox 8.2µM
CCOC(=O)C1(C)CCN1C(=O)c1ccc(C(F)(F)F)cc1 (stereo not given)	none (no result: KCNH2 3.1 block, SW480 rerep, KCNH2 WT inh, MCF10A rereplic)
CC(NC(=O)C(C)N1CCN(S(=O)(=O)c2ccccc2)CC1)c1ccccc1 (stereo not given)	KB-V1 MDR tox 15µM
O=[N+]([O-])c1ccc(N(CC(O)CN2CCCCC2)S(=O)(=O)c2ccccc2)cc1 (stereo not given)	KCNH2 3.1 block -76, KB-V1 MDR tox inconclusive
Cc1ccc(CC(=O)OCC(=O)c2ccc[nH]2)cc1C	none
CC(C)N1CCC(N2CCN(C3CCCC3)CC2CCO)CC1 (stereo not given)	none
Cc1ccc(S(=O)(=O)N(C)c2ccc(OCC(=O)OCc3nnc(-c4ccccc4)o3)cc2)cc1	KCNH2 3.1 block -88
C/C(=N\Nc1ccc(C(=O)O)cc1)c1ccc2c(c1)Nc1ccccc1S2	SW480 rerep 8.2µM, MCF10A rereplic 16µM
Cc1nn(-c2ccccc2)c(C)c1/C=N/NC(=O)CSc1nnc(-c2ccccc2)n1-c1ccc(Cl)cc1	MCF10A rereplic inconclusive
O=C(Nc1nc(-c2ccccc2)cs1)C1CCCCN1S(=O)(=O)c1ccc(Cl)cc1 (stereo not given)	KB-3-1 cytotox inconclusive, KB-V1 MDR tox 13µM, MCF10A rereplic inconclusive
CN1CCCN(C(=O)c2cccc3ccccc23)CC1	MCF10A rereplic inconclusive
CCCn1nc(NC(=O)c2cccs2)c2cc3cc(C)ccc3nc21	KB-V1 MDR tox inconclusive, SW480 rerep 21µM, MCF10A rereplic 18µM
Cn1c(SCC(=O)NC2CC2)nnc1-c1ccccc1Cl	none
C#CCNC(=O)C1=C[C@H](c2cn(C(C)=O)c3ccccc23)C[C@H](OCc2ccc(CO)cc2)O1	none
COC(=O)c1ccc(COc2ccc(/C=C(\C#N)c3nc4ccccc4[nH]3)cc2OC)o1	KB-V1 MDR tox inconclusive, MCF10A rereplic inconclusive
COc1ccc2c(c1)O[C@@H](c1cccc(C(F)(F)F)c1)[C@H](O)C2=O	SW480 rerep 21µM (no result: KCNH2 3.1 block, KB-3-1 cytotox, KB-V1 MDR tox, KCNH2 WT inh)
Cc1nc(OCC(=O)c2ccc(Cl)cc2)c(C#N)c2c1COC(C)(C)C2	SW480 rerep 20.6µM, MCF10A rereplic 4.61µM
O=S(=O)(/N=C(/c1ccccc1)N1CCOCC1)c1ccc(F)cc1	none
CN(C)/N=C/c1ccc(OS(=O)(=O)c2ccccc2)cc1	none
CC(C(=O)N=Nc1c(O)[nH]c2ccccc12)n1cnc2ccccc2c1=O (stereo not given)	KB-V1 MDR tox 18.4µM, SW480 rerep inconclusive, MCF10A rereplic inconclusive
COc1cc(Cl)cc(/C=N\NC(=O)c2ccc3c(c2)OCO3)c1O	KB-V1 MDR tox inconclusive (no result: SW480 rerep, MCF10A rereplic)
C=C1C(=O)O[C@@H]2[C@H]3O[C@]3(C)CC/C=C(\C)CC[C@@H]12	MCF10A rereplic 4.11µM
O=C(OCc1nc2ccc(Cl)cc2n1CCO)c1ccc(O)cc1	none
Cc1ccc(Cn2ncc3c(N4CCN(Cc5ccc(Cl)cc5)CC4)ncnc32)cc1	KB-3-1 cytotox inconclusive, KB-V1 MDR tox 2.6µM, MCF10A rereplic inconclusive
CCN(CC)c1ccc(/C=N/NC(=O)c2nnn(-c3nonc3N)c2C(C)C)c(O)c1	KB-3-1 cytotox 1.3µM, SW480 rerep 23µM, MCF10A rereplic 18µM
CCOC(=O)c1ccc(N2C(=O)c3n[nH]c(C)c3C2c2ccc(OCC)cc2)cc1 (stereo not given)	KB-3-1 cytotox 23µM, KB-V1 MDR tox inconclusive (no result: KCNH2 3.1 block, SW480 rerep, KCNH2 WT inh, MCF10A rereplic)
CCOC(=O)CSc1nc2sc(C)c(C)c2c(=O)[nH]1	KB-V1 MDR tox inconclusive
